# According to publication PMC5540273 (PLoS ONE, 2017):
# Tests used:
# Details in all cases: concentration: 1 μM, replicates: in singlicate; n = 1
# [1] = tested on: WNK1
# [2] = tested on: WNK2
# [3] = tested on: WNK3
# [4] = tested on: WNK4
# [5] = tested on: T1, YANK1
# T1 construct: gene STK32A
# [6] = tested on: T2, YANK2
# T2 construct: gene STK32B
# [7] = tested on: T3, YANK3
# T3 construct: gene STK32C
# [8] = tested on: T4, YES
# T4 construct: gene YES1
# [9] = tested on: T5, YSK1
# T5 construct: gene STK25
# [10] = tested on: T6, YSK4
# T6 construct: gene MAP3K19
# 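Note: KINOMEscan kinase panel screen.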
Structure (SMILES),%Inh [1],%Inh [2],%Inh [3],%Inh [4],%Inh [5],%Inh [6],%Inh [7],%Inh [8],%Inh [9],%Inh [10]
COc1cc(Nc2ccnc3cc(-c4ccncc4)ccc23)cc(OC)c1OC.Cl [GW494610],22%,4%,16%,19%,2%,32%,9%,76%,0%,98.5%
Cc1cccc(Nc2nc(N[C@H]3CCCC[C@H]3N)ncc2C(N)=O)c1.Cl [GSK986310],9%,30%,32%,0%,50%,46%,51%,44%,54%,82%
Cn1cc(-c2ccc3c(c2)CCN3C(=O)Cc2cc(F)cc(F)c2F)c2c(N)ncnc21 [GSK2634140],13%,8%,23%,14%,29%,13%,0%,15%,23%,96.7%
Cc1ccc(-c2ccc3occ(-c4ccc(S(C)=O)cc4)c3c2)nn1 (stereo not shown),0%,18%,0%,0%,0%,1%,24%,0%,1%,4%
COc1cccc(NC(=O)NCCNc2ccnc(Nc3ccc(F)cc3)n2)c1 [GSK1379879],5%,22%,22%,46%,0%,0%,0%,0%,0%,44%
Cl.O=C(Nc1ccc(Oc2ccc3[nH]c(NC(=O)c4ccco4)nc3c2)cc1)Nc1cc(C(F)(F)F)ccc1F [GW683134],2%,0%,14%,9%,2%,0%,14%,61%,0%,92.9%
Cc1ccc(O)cc1Nc1ccnc2ccc(C(C)(C)C)cc12 [GW856805],38%,0%,21%,0%,29%,4%,45%,76%,1%,48%
N#Cc1cnc2cc(-c3cnc(CNCCN4CCOCC4)s3)ccc2c1Nc1ccc(Oc2ccccc2)cc1 [GW664114],74%,95.9%,94.2%,89%,0%,0%,0%,97.1%,19%,97%
Nc1ncc(-c2cn[nH]c2)c2scc(-c3ccc4c(c3)CCN4C(=O)Cc3ccccc3)c12 [GSK2593067],4%,31%,52%,23%,3%,0%,30%,57%,6%,81%
COc1cccc(-c2nc(-c3ccccc3)[nH]c2-c2ccncc2)c1 [SB-610250],9%,0%,33%,29%,10%,4%,0%,8%,100%,100%
O=C1NC(=O)C(c2ccccc2Cl)=C1Nc1cccc(Cl)c1 [SB-342409],14%,8%,0%,1%,0%,0%,100%,17%,15%,40%
Cc1ccc(NC(=O)c2cccc(N3CCCCC3)c2)cc1-c1ccc(C(=O)NCC2CC2)cc1 [GSK1917008],13%,0%,2%,10%,9%,11%,22%,10%,12%,35%
COc1cc(Nc2nccc(N3CCC(NC(=O)Nc4ccc5c(c4)OCO5)C3)n2)cc(OC)c1OC (stereo not shown) [GSK1379766],11%,11%,46%,5%,0%,0%,6%,7%,0%,45%
Cc1cc(-c2c(-c3ccc(F)cc3)ncn2CCCN2CCOCC2)nc(N)n1 [SB-222517],0%,0%,0%,0%,0%,13%,16%,0%,20%,11%
COc1ccc(C)c(Nc2ccnc(Nc3ccc(-c4cnc[nH]4)cc3)n2)c1.Cl [GW784041],0%,0%,0%,0%,0%,0%,0%,29%,0%,7%
CCOc1nccc(-c2c(-c3ccc(F)cc3)ncn2C2CCNCC2)n1 [SB-249175],25%,4%,4%,0%,52%,36%,0%,0%,2%,37%
